Reference: the antibiotic and cytotoxicity screens of Wong et al. (2023)
Screen size: about 39,000 compounds; about 3,300 (8.5%) were called active. Many of the other results were omitted from the sample, so actives are more common in it than they were.

The compounds below were run on HepG2 (assay: cytotoxicity call (relative viability < 0.9)). Settings: 10 µM.
With COc1c(C)c2c(c(O)c1CC=C(C)CCC(=O)OCCN1CCOCC1)C(=O)OC2 the cytotoxicity call was “inactive”. For COc1cccc(-c2ccc3n(c2=O)C[C@H]2[C@H](CO)[C@@H](C(=O)NCC4CC4)[C@@H]3N2S(C)(=O)=O)c1, the cytotoxicity call was “inactive”. With CN1C(=O)Cc2cc(NS(C)(=O)=O)ccc21 the cytotoxicity call was “inactive”. COc1ccc(S(=O)(=O)Nc2ccc3c(c2)CC(=O)N([C@H](C)CO)C[C@H](C)[C@H](CN(C)Cc2ccc(-c4ccccc4)cc2)O3)cc1 was tested, and the cytotoxicity call was “active”. With C[C@H](CO)N1C[C@H](C)[C@H](CN(C)C(=O)Nc2ccccc2)OCCCC[C@H](C)Oc2ccc(NC(=O)c3ccccc3)cc2C1=O the cytotoxicity call was “inactive”. In the case of C[C@H]1CCCCO[C@@H](CN(C)C(=O)Nc2ccc3c(c2)OCO3)[C@@H](C)CN([C@@H](C)CO)C(=O)c2cc(NC(=O)Nc3ccc(C(F)(F)F)cc3)ccc2O1, the cytotoxicity call is reported as “inactive”. In the case of O=C(C[C@@H]1CC[C@H](NC(=O)CN2CCOCC2)[C@H](CO)O1)NCCc1ccncc1, the cytotoxicity call is reported as “inactive”. CCCCCOc1ccc(-c2cc(-c3ccc(C(=O)N[C@H]4C[C@@H](O)[C@@H](O)NC(=O)[C@H]5[C@@H](O)[C@@H](C)CN5C(=O)[C@H]([C@@H](O)CC(N)=O)NC(=O)[C@H]([C@@H](O)[C@@H](O)c5ccc(O)c(OS(=O)(=O)O)c5)NC(=O)[C@H]5C[C@@H](O)CN5C(=O)[C@H]([C@@H](C)O)NC4=O)cc3)no2)cc1 was tested, and the cytotoxicity call was “inactive”. For O=C1CSCCN1, the cytotoxicity call was “inactive”. In the case of C[C@H](CO)N1C[C@H](C)[C@@H](CN(C)S(=O)(=O)c2ccc(F)cc2)Oc2cc(C#Cc3ccncc3)ccc2S1(=O)=O, the cytotoxicity call is reported as “inactive”. C[C@@H]1CN([C@@H](C)CO)C(=O)c2cccc(NC(=O)c3ccncc3)c2O[C@@H]1CN(C)Cc1ccc(Oc2ccccc2)cc1 was tested, and the cytotoxicity call was “inactive”. In the case of Cc1noc(C)c1S(=O)(=O)N(C)C[C@@H]1OCCCC[C@@H](C)Oc2ccc(NC(=O)Nc3ccc(F)cc3)cc2C(=O)N([C@H](C)CO)C[C@@H]1C, the cytotoxicity call is reported as “inactive”. C[C@@H]1CN([C@H](C)CO)C(=O)c2c(c3ccccc3n2C)-c2ccccc2CO[C@H]1CN(C)C(=O)c1cc(Cl)cc(Cl)c1 was tested, and the cytotoxicity call was “inactive”. With CN(C)CCc1cc(Br)c(OCCCNC(=O)/C=C/c2cc(Br)c(OCCN3CCCCC3)c(Br)c2)c(Br)c1 the cytotoxicity call was “active”. C[C@@H]1CCCCO[C@H](CN(C)S(=O)(=O)c2ccc(Cl)cc2)[C@H](C)CN([C@H](C)CO)C(=O)c2cc(NS(=O)(=O)c3ccc(Cl)cc3)ccc2O1 was tested, and the cytotoxicity call was “active”. With C[C@H](CO)N1C[C@H](C)[C@H](CN(C)CC2CC2)Oc2ccc(NS(=O)(=O)c3ccccc3)cc2CC1=O the cytotoxicity call was “inactive”. In the case of Cc1noc(C)c1S(=O)(=O)Nc1cccc2c1O[C@H](CN(C)Cc1ccc(C(=O)O)cc1)[C@H](C)CN([C@H](C)CO)C2=O, the cytotoxicity call is reported as “active”. Cc1ccc(Nc2nnc(-c3ccccc3)c3ccccc23)cc1 was tested, and the cytotoxicity call was “active”. For COc1cc2c(c3ccccc13)OC(C)(C)C=C2, the cytotoxicity call was “inactive”. C[C@H](CO)N1C[C@H](C)[C@@H](CN(C)C(=O)Cc2cccnc2)Oc2ncc(C#Cc3ccccc3F)cc2C1=O was tested, and the cytotoxicity call was “inactive”. In the case of C[C@@H]1CCCCO[C@@H](CN(C)Cc2ccc(C(F)(F)F)cc2)[C@@H](C)CN([C@H](C)CO)C(=O)c2cc(NS(=O)(=O)c3ccc(Cl)cc3)ccc2O1, the cytotoxicity call is reported as “active”. For C[C@H]1CN([C@@H](C)CO)C(=O)c2cc(NC(=O)Nc3ccc(C(F)(F)F)cc3)ccc2O[C@@H]1CN(C)C(=O)Nc1ccc2c(c1)OCO2, the cytotoxicity call was “active”. With COc1ccc(S(=O)(=O)Nc2ccc3c(c2)C(=O)N([C@H](C)CO)C[C@H](C)[C@H](CN(C)C(=O)CCC(F)(F)F)OCCCC[C@@H](C)O3)cc1 the cytotoxicity call was “inactive”. With O=C(C[C@H]1CC[C@H]2[C@@H](COC[C@H](O)CN2C(=O)Nc2ccc(Cl)cc2)O1)NCCc1ccncc1 the cytotoxicity call was “inactive”. In the case of C[C@@H]1CN([C@H](C)CO)C(=O)c2cc(NC(=O)Nc3ccc(F)cc3)ccc2O[C@H]1CN(C)Cc1ccc(-c2ccccc2)cc1, the cytotoxicity call is reported as “inactive”. Cn1cc(C[C@@H](N)C(=O)O)c2ccccc21 was tested, and the cytotoxicity call was “inactive”. With C[C@H]1CCCCO[C@@H](CN(C)Cc2ccccc2)[C@@H](C)CN([C@@H](C)CO)C(=O)c2cc(NS(=O)(=O)c3cccs3)ccc2O1 the cytotoxicity call was “active”. In the case of O=C(O)[C@@H](O)Cc1ccc(O)c(O)c1, the cytotoxicity call is reported as “inactive”. For COCCC(=O)N1C[C@H]2CN(c3cnn(C)c3)C(=O)[C@@H]2C1, the cytotoxicity call was “inactive”. With C[C@@H]1CN([C@H](C)CO)C(=O)Cc2cc(NC(=O)Nc3ccccc3)ccc2O[C@@H]1CN(C)Cc1ccc(-c2ccccc2)cc1 the cytotoxicity call was “active”. For C[C@H]1CCCCO[C@@H](CN(C)Cc2ccc(C(F)(F)F)cc2)[C@@H](C)CN([C@@H](C)CO)C(=O)c2cc(NC(=O)Nc3ccc(C(F)(F)F)cc3)ccc2O1, the cytotoxicity call was “active”. For Cc1noc(C)c1S(=O)(=O)Nc1cccc2c1O[C@@H](CN(C)S(=O)(=O)c1ccc(Cl)cc1)[C@@H](C)CN([C@@H](C)CO)C2=O, the cytotoxicity call was “inactive”. With Oc1ccc(Cl)c2c1CCC2 the cytotoxicity call was “inactive”. For CC(C)NC(=O)N(C)C[C@H]1OCCCC[C@@H](C)Oc2ccc(NS(C)(=O)=O)cc2C(=O)N([C@@H](C)CO)C[C@H]1C, the cytotoxicity call was “inactive”. For C[C@H](O)C#Cc1ccc2c(c1)O[C@@H](CN(C)C(=O)C1CCCCC1)[C@H](C)CN([C@@H](C)CO)S2(=O)=O, the cytotoxicity call was “inactive”. In the case of C[C@H](CO)N1C[C@H](C)[C@@H](CN(C)S(=O)(=O)c2ccc(F)cc2)Oc2cc(C#Cc3ccc(F)cc3)ccc2S1(=O)=O, the cytotoxicity call is reported as “inactive”. In the case of O=C(NC1CCCCC1)[C@@H]1C(c2ccc(Cl)cc2)=C(S(=O)(=O)c2ccccc2)C(=O)N1Cc1ccc(-c2ccccc2)cc1, the cytotoxicity call is reported as “inactive”. For C[C@@H]1CCCCO[C@@H](CN(C)Cc2ccc3c(c2)OCO3)[C@H](C)CN([C@@H](C)CO)C(=O)c2cc(NC(=O)Nc3cccc4ccccc34)ccc2O1, the cytotoxicity call was “inactive”. In the case of COc1ccc(NC(=O)Nc2ccc3c(c2)C(=O)N([C@@H](C)CO)C[C@H](C)[C@@H](CN(C)S(=O)(=O)c2ccc(C)cc2)OCCCC[C@@H](C)O3)cc1, the cytotoxicity call is reported as “active”. With CSC(=N)NCCC[C@@H](N)C(=O)O the cytotoxicity call was “inactive”. For O=C(C[C@@H]1C[C@@H]2c3cc(NC(=O)c4ccc5c(c4)OCO5)ccc3O[C@@H]2[C@H](CO)O1)NCC(F)(F)F, the cytotoxicity call was “inactive”. In the case of C[C@H]1[C@H]([Si](C)(C)F)[C@@H](CC(=O)N(CCO)Cc2ccccc2)O[C@]12C(=O)N(c1ccccc1)c1ccccc12, the cytotoxicity call is reported as “inactive”. For C[C@H]1CN([C@@H](C)CO)C(=O)c2cc(NC(=O)CCCN(C)C)ccc2O[C@@H]1CN(C)Cc1ccc(Oc2ccccc2)cc1, the cytotoxicity call was “active”. In the case of C[C@@H]1CCCCO[C@@H](CN(C)C(=O)Nc2ccc(C(F)(F)F)cc2)[C@@H](C)CN([C@H](C)CO)C(=O)c2cc(NC(=O)CCC(F)(F)F)ccc2O1, the cytotoxicity call is reported as “inactive”. For C[C@@H]1CN([C@H](C)CO)C(=O)c2cc(/C=C/c3ccccc3)cnc2O[C@@H]1CN(C)C(=O)Nc1ccc(C(F)(F)F)cc1, the cytotoxicity call was “active”. For CC1(C)OC2CC3C4CC(F)C5=CC(=O)C=CC5(C)C4C(O)CC3(C)C2(C(=O)CO)O1 (centres undefined), the cytotoxicity call was “inactive”. C[C@@H]1CN([C@H](C)CO)C(=O)Cc2cc(NC(=O)Cc3cn(C)c4ccccc34)ccc2O[C@H]1CN(C)Cc1ccc(Oc2ccccc2)cc1 was tested, and the cytotoxicity call was “inactive”. With C[C@H]1CN([C@@H](C)CO)C(=O)c2cc(NS(=O)(=O)c3cn(C)cn3)ccc2O[C@H]1CN(C)C(=O)Nc1ccc(F)cc1 the cytotoxicity call was “inactive”. With COC(=O)[C@@H](Cc1ccc(-n2cc(COc3ccccc3/C=C(C)/C=C/C(=O)NO)nn2)cc1)N1CC2=C[C@H](C3CC3)n3c(=O)n(C)c(=O)n3[C@@H]2[C@H]1[C@H](O)Cc1ccccc1 the cytotoxicity call was “inactive”. In the case of COc1ccc(-c2cnc3c(c2)C(=O)N([C@@H](C)CO)C[C@@H](C)[C@@H](CN(C)C(=O)Cc2ccccn2)O3)cc1, the cytotoxicity call is reported as “inactive”. With CNC[C@H]1OCCCC[C@H](C)Oc2ccc(NC(=O)c3ccncc3)cc2C(=O)N([C@H](C)CO)C[C@@H]1C the cytotoxicity call was “inactive”. In the case of Cc1ccc(S(=O)(=O)N(C)C[C@@H]2Oc3c(NS(=O)(=O)c4cccs4)cccc3C(=O)N([C@H](C)CO)C[C@@H]2C)cc1, the cytotoxicity call is reported as “active”. With C[C@H]1CN([C@@H](C)CO)S(=O)(=O)c2ccc(C#CCN(C)C)cc2O[C@@H]1CN(C)Cc1ccc(F)cc1 the cytotoxicity call was “inactive”. For C[C@H]1CN([C@@H](C)CO)C(=O)c2cccc(NC(=O)Nc3ccc(C(F)(F)F)cc3)c2O[C@H]1CN(C)Cc1ccc2c(c1)OCO2, the cytotoxicity call was “inactive”. For COc1cc2c3cc1Oc1cc(ccc1O)C[C@@H]1c4c(cc(OC)c(O)c4Oc4ccc(cc4)C[C@@H]3N(C)CC2)CC[N+]1(C)C, the cytotoxicity call was “inactive”. For C[C@@H]1CCCCO[C@@H](CN(C)Cc2ccncc2)[C@H](C)CN([C@@H](C)CO)C(=O)c2cc(NC(=O)C3CCCCC3)ccc2O1, the cytotoxicity call was “inactive”. With O=C(CCCCC(=O)N/N=C/c1cc(I)cc(I)c1O)NO the cytotoxicity call was “inactive”. COc1ccc([Si](C)(C)[C@@H]2[C@@H](CCO)O[C@]3(C(=O)N(Cc4cccc(N5C(=O)COc6ccccc65)c4)c4ccccc43)[C@H]2C)cc1 was tested, and the cytotoxicity call was “active”. Cc1cc(C)c(NC(=O)[C@@H](N)Cc2ccccc2)c(Cl)c1 was tested, and the cytotoxicity call was “active”. In the case of CC(C)NC(=O)N(C)C[C@H]1Oc2ccc(NS(=O)(=O)c3ccc(F)cc3)cc2C(=O)N([C@@H](C)CO)C[C@H]1C, the cytotoxicity call is reported as “inactive”. For Cc1noc(C)c1S(=O)(=O)Nc1ccc2c(c1)C(=O)N([C@@H](C)CO)C[C@H](C)[C@H](CN(C)Cc1ccc(-c3ccccc3)cc1)O2, the cytotoxicity call was “inactive”. In the case of COc1ccc(NC(=O)N(C)C[C@H]2Oc3ncc(C#CCN(C)C)cc3C(=O)N([C@@H](C)CO)C[C@H]2C)cc1, the cytotoxicity call is reported as “inactive”. Cc1noc(C)c1S(=O)(=O)N(C)C[C@@H]1OCCCC[C@H](C)Oc2ccc(NC(=O)Nc3ccccc3)cc2C(=O)N([C@H](C)CO)C[C@H]1C was tested, and the cytotoxicity call was “active”. In the case of COc1ccc(S(=O)(=O)Nc2ccc3c(c2)C(=O)N([C@@H](C)CO)C[C@@H](C)[C@@H](CN(C)C(=O)Nc2ccc4c(c2)OCO4)OCCCC[C@H](C)O3)cc1, the cytotoxicity call is reported as “inactive”. For C[C@@H]1CN([C@@H](C)CO)C(=O)c2cc(NC(=O)C3CCCCC3)ccc2O[C@@H]1CN(C)Cc1ccc(-c2ccccc2)cc1, the cytotoxicity call was “active”. For C[C@H]1CN([C@@H](C)CO)C(=O)c2cc(NC(=O)Nc3ccc4c(c3)OCO4)ccc2O[C@H]1CN(C)S(C)(=O)=O, the cytotoxicity call was “inactive”. In the case of CCN1CCN(Cc2ccc(C(=O)Nc3ccc(C)c(Oc4ccc5c(c4)CC(=O)N5)c3)cc2C(F)(F)F)CC1, the cytotoxicity call is reported as “active”. In the case of C=CCC[C@@H](Cc1ccc(F)cc1)C(=O)OC[C@@H](NC(=O)[C@@H](CC=C)CC(=O)N(CCO)Cc1ccccc1)C(C)(C)C, the cytotoxicity call is reported as “inactive”. In the case of NCCN1CCO[C@@H](CC(=O)Nc2cc(Cl)cc(Cl)c2)C1=O, the cytotoxicity call is reported as “inactive”.
